Experimental data as given in PubChem BioAssay (NCI).
About 79,000 compounds went through this panel and 15% of them were active in at least one assay; those are over-represented in the sample as a whole. The source made the active and inactive calls. Cut-off read from the data, not from the text of the source: active = growth inhibition above about 70%; inactive = the rest.

Columns and labels:
[1] = NCI Yeast Anticancer Drug Screen. Data for the wt1 strain (AID 149);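 note: 0% = growth of vehicle-treated wt1 cultures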; conditions: S. cerevisiae wt1 strain (SPY 50644) growth inhibition, active compounds read high
In short: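 Compounds are added to wt1 yeast cultures. Growth is then measured. Inhibition is expressed relative to vehicle-treated controls.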

[2] = NCI Yeast Anticancer Drug Screen. Data for the rad50EPP+ strain (AID 151);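 note: 0% = growth of vehicle-treated control cultures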; conditions: S. cerevisiae rad50 mutant strain, active compounds read high
In short: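 One strain with a rad50 alteration (rad50EPP+) was compound-treated, its growth then compared to that of vehicle controls.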

[3] = NCI Yeast Anticancer Drug Screen. Data for the rad50 strain (AID 155);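 note: 0% = growth of vehicle-only cultures of the same strain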; conditions: S. cerevisiae rad50 strain growth inhibition, active compounds read high
In short: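 Inhibition values express reduced yeast growth in compound-treated cultures relative to vehicle-treated controls.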

[4] = NCI Yeast Anticancer Drug Screen. Data for the mec2-1 strain (AID 157); conditions: S. cerevisiae mec2-1 strain, active compounds read high
In short: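 Test agents were screened against the mec2-1 yeast strain, with defined DNA repair or cell cycle alteration. Growth was scored as inhibition against vehicle-only controls.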

[5] = NCI Yeast Anticancer Drug Screen. Data for the rad14 strain (AID 159);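 note: 0% = growth of vehicle-treated control cultures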; conditions: S. cerevisiae rad14 strain growth inhibition, active compounds read high
In short: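 A mutant yeast strain defective in DNA damage repair is treated with compound; inhibition of its growth is scored against untreated, vehicle-exposed cultures.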

[6] = NCI Yeast Anticancer Drug Screen. Data for the sgs1 mgt1 strain (AID 161);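 note: 0% = growth of cultures given vehicle only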; conditions: S. cerevisiae sgs1 mgt1 strain, active compounds read high
In short: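 Genetically altered yeast, compound exposure, growth inhibition relative to vehicle.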

[7] = NCI Yeast Anticancer Drug Screen. Data for the CLN2oe strain (AID 163);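 note: 0% = growth of vehicle-only control cultures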; conditions: S. cerevisiae CLN2oe strain, active compounds read high
In short: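 Here, growth inhibition in a cell-cycle-altered yeast strain after compound exposure was quantified against vehicle control growth.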

[8] = NCI Yeast Anticancer Drug Screen. Data for the cln2 rad14 strain (AID 165);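 note: 0% = growth equal to vehicle treated cultures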; conditions: S. cerevisiae cln2 rad14 strain, active compounds read high
In short: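 Growth of compound-exposed yeast (cln2 rad14 genotype) measured and expressed as inhibition relative to vehicle.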

[9] = NCI Yeast Anticancer Drug Screen. Data for the bub3 strain (AID 167); conditions: S. cerevisiae bub3 mutant strain, active compounds read high
In short: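 Steps: expose the mutant yeast strain to compound; grow alongside vehicle-treated cultures; measure growth; express inhibition against the vehicle cultures.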

[10] = NCI Yeast Anticancer Drug Screen. Data for the wt2 strain (AID 169);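 note: 0% = growth of vehicle-treated yeast cultures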; conditions: S. cerevisiae wt2 strain growth inhibition, active compounds read high
In short: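 Genetically defined yeast strains from a DNA-repair/cell-cycle panel were used. Compound-exposed yeast growth was measured, and the inhibition was calculated relative to vehicle treatment.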

[11] = NCI Yeast Anticancer Drug Screen. Data for the mlh1 strain (AID 171);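 note: 0% = growth of vehicle-treated control cultures of the same strain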; conditions: S. cerevisiae mlh1 strain growth inhibition, active compounds read high
In short: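 Here the genetically defined yeast mutant is grown with each compound, and the extent to which its growth falls below that of vehicle-exposed cells is reported.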

[12] = NCI Yeast Anticancer Drug Screen. Data for the sgs1 strain (AID 173);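 note: 0% = growth of vehicle-only control cultures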; conditions: S. cerevisiae sgs1 mutant, active compounds read high
In short: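 Relative growth inhibition, referenced to vehicle, was determined in a yeast strain with a defined alteration affecting DNA damage repair or cell cycle control after compound exposure.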

[13] = NCI Yeast Anticancer Drug Screen. Data for the mlh1 rad18 strain (AID 175); conditions: S. cerevisiae mlh1 rad18 strain growth inhibition, active compounds read high
In short: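 In this whole-cell yeast screen, a strain with altered DNA damage repair is challenged with compound, and its growth is measured against matched vehicle-treated controls.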

[14] = NCI Yeast Anticancer Drug Screen. Data for the rad18 strain (AID 177); conditions: S. cerevisiae rad18 mutant growth inhibition, active compounds read high
In short: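 Screen uses a yeast strain with a defined lesion in DNA damage repair; compound effect is read as loss of growth compared to untreated vehicle cultures.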

[15] = at 5.0 µM (retest, dose inferred, filed as 0.5)
[16] = at 50.0 µM (retest, dose inferred, filed as 5.0)

Measured: growth inhibition

COc1cc(CNc2ccc(C(C)C)cc2)cc(OC)c1OC
inactive: [1]; at 1.2 µM 1% | [1]; at 3.7 µM 15% | [1]; at 11.0 µM 7% | [1]; at 33.0 µM -8% | [1]; at 100.0 µM 56% | [2]; at 1.2 µM -4% | [2]; at 3.7 µM -6% | [2]; at 11.0 µM 5% | [2]; at 33.0 µM 26% | [2]; at 100.0 µM 28% | [3]; at 1.2 µM 13% | [3]; at 3.7 µM 0% | [3]; [15] -1% | [3]; at 11.0 µM -2% | [3]; at 33.0 µM -19% | [3]; [16] -3% | [3]; at 50.0 µM 32.5% | [4]; at 1.2 µM 8% | [4]; at 3.7 µM -8% | [4]; [15] -42% | [4]; at 11.0 µM -4% | [4]; at 33.0 µM -25% | [4]; [16] 1% | [4]; at 50.0 µM 25.4% | [4]; at 100.0 µM 59% | [5]; at 1.2 µM -6% | [5]; at 3.7 µM -17% | [5]; at 11.0 µM -31% | [5]; at 33.0 µM -50% | [6]; [15] -7% | [6]; [16] 25% | [6]; at 50.0 µM 64% | [7]; at 1.2 µM -12% | [7]; at 3.7 µM -19% | [7]; at 11.0 µM -28% | [7]; at 33.0 µM -50% | [7]; at 100.0 µM -4% | [8]; [15] 6% | [8]; [16] 24% | [8]; at 50.0 µM 6.85% | [9]; at 1.2 µM -13% | [9]; at 3.7 µM -22% | [9]; [15] 13% | [9]; at 11.0 µM -26% | [9]; at 33.0 µM -6% | [9]; at 50.0 µM 65.2% | [10]; at 1.2 µM -1% | [10]; at 3.7 µM -26% | [10]; at 11.0 µM -9% | [10]; at 33.0 µM -20% | [10]; at 100.0 µM 69% | [11]; at 1.2 µM -2% | [11]; at 3.7 µM -21% | [11]; at 11.0 µM -15% | [11]; at 33.0 µM -20% | [12]; at 1.2 µM 26% | [12]; at 3.7 µM 23% | [12]; at 11.0 µM 21% | [12]; at 33.0 µM 11% | [13]; [15] -11% | [13]; [16] 32% | [13]; at 50.0 µM 55.7% | [14]; at 1.2 µM 4% | [14]; at 3.7 µM 9% | [14]; at 11.0 µM -5% | [14]; at 33.0 µM 9% | [14]; at 100.0 µM 64%
active: [3]; at 100.0 µM 73% | [5]; at 100.0 µM 72% | [9]; [16] 78% | [9]; at 100.0 µM 71% | [11]; at 100.0 µM 76% | [12]; at 100.0 µM 84%
